Six compounds from PubChem BioAssay (EPA / NIEHS) can be followed below.

Read-out in test [1]: Vascular cell adhesion molecule 1 (VCAM1), VCAM1 (gene 7412)
Nature of the test: BSK_BF4T_VCAM1: BioMAP Diversity Plus: BF4T Assay for Vascular cell adhesion molecule 1 (VCAM1) Biomarker Activity (AID 2284249). The following applies: primary human bronchial epithelial cells with fibroblasts. An outline of the steps: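 Cell-surface VCAM-1 quantified by ELISA after 24 h chemical exposure of human bronchial epithelial/dermal fibroblast co-cultures, with SRB staining in parallel wells for cytotoxicity; DMSO baseline, positive-direction fitting.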

Read-out in test [2]: Collagen I, COL1A1 (gene 1277)
Nature of the test: BSK_hDFCGF_CollagenI: BioMAP Diversity Plus: hDFCGF Assay for Collagen I Biomarker Activity (AID 2284250). The following applies: primary human foreskin fibroblasts. An outline of the steps:
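ELISA read-out of Collagen I in human dermal foreskin fibroblast cultures, 24 h after dosing. Gain of signal versus DMSO vehicle defines activity.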

Read-out in test [3]: Interferon-inducible T-cell alpha chemoattractant (ITAC), CXCL11 (gene 6373)
Put plainly: BSK_hDFCGF_ITAC: BioMAP Diversity Plus: hDFCGF Assay for Interferon-inducible T-cell alpha chemoattractant (ITAC) Biomarker Activity (AID 2284251). The following applies: primary human foreskin fibroblasts. An outline of the steps: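 Measured by ELISA, the chemokine level serves as the endpoint in human skin fibroblast primary cultures 24 h after compound addition. Increases relative to DMSO-treated wells define activity.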

Read-out in test [4]: Plasminogen activator inhibitor-1 (PAI1), SERPINE1 (gene 5054)
Nature of the test: BSK_KF3CT_PAI1: BioMAP Diversity Plus: KF3CT Assay for Plasminogen activator inhibitor-1 (PAI1) Biomarker Activity (AID 2284252). As to conditions: primary human keratinocytes with fibroblasts. An outline of the steps: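 Keratinocyte + dermal fibroblast co-culture (human primary); 24 h post-dose; PAI-1 by ELISA; gain-of-signal fit vs DMSO control.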

Read-out in test [5]: Monocyte Chemoattractant Protein-1 (MCP1), CCL2 (gene 6347)
Put plainly: BSK_IMphg_MCP1: BioMAP Diversity Plus: IMphg Assay for Monocyte Chemoattractant Protein-1 (MCP1) Biomarker Activity (AID 2284253). The following applies: primary human endothelial cells with macrophages. The gist of the method:
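ELISA readout of MCP-1 at 24 hours in IMphg co-cultures of venular endothelial cells and macrophages, normalised to DMSO; parallel cultures stained with sulforhodamine B for overt cytotoxicity.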

Read-out in test [6]: Interleukin-8 (IL8), CXCL8 (gene 3576)
Nature of the test: BSK_KF3CT_IL8: BioMAP Diversity Plus: KF3CT Assay for Interleukin-8 (IL8) Biomarker Activity (AID 2284254). The following applies: primary human keratinocytes with fibroblasts. An outline of the steps:
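IL-8 by ELISA in primary human skin co-culture (keratinocytes plus fibroblasts) 24 h post-dose, DMSO as baseline. Cytotoxicity assessed in parallel by sulforhodamine B total-protein staining.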

Read-out in test [7]: Macrophage Inflammatory Protein-1 Alpha (MIP1a), CCL3 (gene 6348)
Nature of the test: BSK_IMphg_MIP1a: BioMAP Diversity Plus: IMphg Assay for Macrophage Inflammatory Protein-1 Alpha (MIP1a) Biomarker Activity (AID 2284255). The following applies: primary human endothelial cells with macrophages. An outline of the steps:
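MIP-1a protein levels were quantified by ELISA after 24 h treatment of human endothelial cell–macrophage co-cultures, compared with DMSO. Parallel cultures were fixed with TCA and stained with 0.1% SRB to gauge overt cytotoxicity.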

Read-out in test [8]: Plasminogen activator inhibitor-1 (PAI1), SERPINE1 (gene 5054)
Nature of the test: BSK_MyoF_PAI1: BioMAP Diversity Plus: MyoF Assay for Plasminogen activator inhibitor-1 (PAI1) Biomarker Activity (AID 2284256).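 For outcome: PAI-1 protein level measured by ELISA in fibroblast cultures.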 As to conditions: primary human lung fibroblasts. The gist of the method:
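Human lung fibroblasts (MyoF system) were exposed to test chemicals for 24 h, then PAI-1 was quantified by ELISA. Activity was fitted in the positive (signal-gain) direction relative to DMSO vehicle as baseline.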

Read-out in test [9]: CD69, CD69 (gene 969)
Nature of the test: BSK_IMphg_CD69: BioMAP Diversity Plus: IMphg Assay for CD69 Biomarker Activity (AID 2284257). As to conditions: primary human endothelial cells with macrophages. An outline of the steps: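 Readout is ELISA for CD69 in primary human venular endothelial cell/macrophage co-culture, taken at 24 h post-dosing. SRB staining of parallel cultures gauged overt cytotoxicity; signal increase versus DMSO defined activity.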

Read-out in test [10]: Eotaxin 3, CCL26 (gene 10344)
Nature of the test: BSK_BF4T_Eotaxin3: BioMAP Diversity Plus: BF4T Assay for Eotaxin 3 Biomarker Activity (AID 2284258). The following applies: primary human bronchial epithelial cells with fibroblasts. The gist of the method:
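ELISA measurement of Eotaxin-3 after 24 h chemical exposure in a bronchial epithelial/dermal fibroblast co-culture, with DMSO as baseline. Parallel SRB staining (0.1% SRB after 10% TCA fixation, 560 nm) flagged overt cytotoxicity.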

Read-out in test [11]: Monocyte Chemoattractant Protein-1 (MCP1), CCL2 (gene 6347)
Nature of the test: BSK_BF4T_MCP1: BioMAP Diversity Plus: BF4T Assay for Monocyte Chemoattractant Protein-1 (MCP1) Biomarker Activity (AID 2284259). As to conditions: primary human bronchial epithelial cells with fibroblasts. The gist of the method:
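MCP-1 ELISA readout taken 24 h after dosing in the BF4T system (bronchial epithelial cells plus dermal fibroblasts). Parallel SRB total-protein staining flagged cytotoxicity; DMSO served as baseline, positive fitting direction.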

Read-out in test [12]: Intercellular Adhesion Molecule 1 (ICAM1), ICAM1 (gene 3383)
Put plainly: BSK_BF4T_ICAM1: BioMAP Diversity Plus: BF4T Assay for Intercellular Adhesion Molecule 1 (ICAM1) Biomarker Activity (AID 2284260). As to conditions: primary human bronchial epithelial cells with fibroblasts. An outline of the steps: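 ICAM-1 levels measured by ELISA after 24 h chemical treatment of bronchial epithelial cell/dermal fibroblast co-cultures, read against DMSO baseline. Overt cytotoxicity checked in parallel cultures by sulforhodamine B staining.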

Read-out in test [13]: Interleukin-8 (IL8), CXCL8 (gene 3576)
Put plainly: BSK_MyoF_IL8: BioMAP Diversity Plus: MyoF Assay for Interleukin-8 (IL8) Biomarker Activity (AID 2284261). The following applies: primary human lung fibroblasts. The gist of the method:
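IL-8 quantified by ELISA after 24 h compound exposure of primary human lung fibroblasts. SRB staining of parallel cultures flagged cytotoxicity; DMSO served as baseline.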

Read-out in test [14]: CD90, THY1 (gene 7070)
Nature of the test: BSK_BF4T_CD90: BioMAP Diversity Plus: BF4T Assay for CD90 Biomarker Activity (AID 2284262). The following applies: primary human bronchial epithelial cells with fibroblasts. The gist of the method:
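CD90 levels by ELISA after 24 h treatment of human bronchial epithelial cell/dermal fibroblast cultures, analysed versus DMSO. Overt cytotoxicity checked in parallel cultures by sulforhodamine B staining.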

Read-out in test [15]: Interleukin-8 (IL8), CXCL8 (gene 3576)
Put plainly: BSK_BF4T_IL8: BioMAP Diversity Plus: BF4T Assay for Interleukin-8 (IL8) Biomarker Activity (AID 2284263). As to conditions: primary human bronchial epithelial cells with fibroblasts. The gist of the method: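 Human bronchial epithelial cells with dermal fibroblasts co-culture; IL-8 measured by ELISA 24 hours after dosing, fitted vs DMSO. Cytotoxicity tracked in parallel cultures by SRB total-protein staining.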

Read-out in test [16]: Interleukin-1 alpha (IL1a), IL1A (gene 3552)
Nature of the test: BSK_BF4T_IL1a: BioMAP Diversity Plus: BF4T Assay for Interleukin-1 alpha (IL1a) Biomarker Activity (AID 2284264). The following applies: primary human bronchial epithelial cells with fibroblasts. An outline of the steps:
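ELISA read-out of IL-1α from bronchial epithelial cell/dermal fibroblast co-cultures 24 h after compound addition. Increases scored against DMSO negative control. Cytotoxicity monitored by sulforhodamine B staining of parallel cultures.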

Read-out in test [17]: Decorin, DCN (gene 1634)
Nature of the test: BSK_MyoF_Decorin: BioMAP Diversity Plus: MyoF Assay for Decorin Biomarker Activity (AID 2284265). As to conditions: primary human lung fibroblasts. The gist of the method: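 Decorin protein was quantified by ELISA 24 h after chemical addition to primary human lung fibroblasts and analysed as increase over DMSO. Cytotoxicity was tracked in parallel cultures by SRB total-protein staining read at 560 nm.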

Read-out in test [18]: KRT18 (gene 3875)
Put plainly: BSK_BF4T_Keratin818: BioMAP Diversity Plus: BF4T Assay for Keratin 818 Biomarker Activity (AID 2284266). The following applies: primary human bronchial epithelial cells with fibroblasts. The gist of the method:
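Keratin 8/18 levels quantified by ELISA after 24 h chemical treatment of bronchial epithelial cell/dermal fibroblast co-cultures, fitted in positive direction relative to DMSO. Parallel SRB staining tracks overt cytotoxicity.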

Test [19] is described as follows: BSK_MyoF_SRB: Viability Assessment in the BioMAP Diversity Plus: MyoF Assay (AID 2284267).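 Note: total protein by SRB absorbance in parallel cultures as cytotoxicity measure.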 As to conditions: primary human lung fibroblasts. The gist of the method:
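Lung fibroblast cultures, 24 h post-dose; fix 10% TCA, stain 0.1% SRB, read 560 nm. Signal = total protein as cytotoxicity measure; fitted relative to DMSO negative control.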

Read-out in test [20]: Matrix Metallopeptidase 1 (MMP1), MMP1 (gene 4312)
Nature of the test: BSK_MyoF_MMP1: BioMAP Diversity Plus: MyoF Assay for Matrix Metallopeptidase 1 (MMP1) Biomarker Activity (AID 2284268). As to conditions: primary human lung fibroblasts. The gist of the method: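 Human lung fibroblasts (MyoF system) exposed to chemical for 24 h in 96-well format; MMP1 biomarker quantified by ELISA, with activity fitted in the positive direction relative to DMSO baseline.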

“And” between values parts separate entries of the source, which are not always exact repeats. Equal entries are not always repeated. Some compounds were tested as several samples or in several runs, with calls that do not always agree. The source made the active and inactive calls. Rule for the calls: active = hit-call score of the fitted dose curve at least 0.9, where 1 is the maximum; inactive = score below 0.9.

Turning to `O=S(=O)(O)C(F)(F)C(F)(F)C(F)(F)C(F)(F)F`, the outcome in [1], in [2], in [3], in [4], in [5] and in test [6] was inactive. Moreover, the outcome in test [7], in [8], in test [9], in test [10], in test [11] and in [12] was inactive. Also, the outcome in [13], in test [14], in [15], in [16], in [17] and in test [18] was inactive. Also, the result in [19] and in test [20] was inactive.

Usually AC50 stands for the midpoint of the concentration-response curve, whichever way the signal moves. On to `Oc1c(Cl)c(Cl)c(Cl)c(Cl)c1Cl`, for which the AC50 in [8] is 7.45 µM (active); in [13], 0.595 µM (active); in test [17], 10.2 µM (active); in [19], 6.05 µM (active); in test [20] it was 11.5 µM (active).

Take `O=C(O)C(F)(F)C(F)(F)C(F)(F)C(F)(F)C(F)(F)C(F)(F)C(F)(F)C(F)(F)C(F)(F)F`: the AC50 in test [1] was 11.8 µM (active) and 14.2 µM (active); in test [3] it was 19 µM (active) and 22 µM (active); in test [4], 41.7 µM (active) and 33.4 µM (active); in test [5], 46.9 µM (active) and 53.7 µM (active); in test [6], 44.9 µM (active); in [7], 47 µM (active) and 33.7 µM (active). In addition, the AC50 in test [8] was 46.7 µM (active) and 54.8 µM (active); in test [9] it was 45.3 µM (active) and 42 µM (active); in test [10], 9.59 µM (active) and 12.1 µM (active); in test [11], 9.32 µM (active) and 8.22 µM (active); in test [12], 11.6 µM (active) and 14.5 µM (active); in [13] it was 54.6 µM (active). Further, the AC50 in test [14] was 19 µM (active) and 19.4 µM (active); in test [16], 14.3 µM (active) and 48 µM (active); in [17], 23.6 µM (active) and 22.3 µM (active); in [18] it was 15 µM (active); in [19] it was 50 µM (active) and 38.9 µM (active); in [20], 45 µM (active). The result in test [2], in test [6], in test [13], in test [15], in test [18] and in test [20] was inactive.

Consider `COc1ccc(O)c(C(C)(C)C)c1`, for which the result in test [2], in test [3], in test [4] and in [6] was inactive.

With `Sc1ccccc1`, the result in test [8], in test [13], in test [17], in test [19] and in test [20] was inactive.

As for `O=S(=O)(O)C(F)(F)C(F)(F)C(F)(F)C(F)(F)C(F)(F)C(F)(F)F`, the result in test [1], in test [2], in test [3], in test [4], in [5] and in test [6] was inactive. Besides, the result in test [7], in test [8], in test [9], in test [10], in test [11] and in test [12] was inactive. Further, the outcome in test [13], in test [14], in test [15], in test [16], in test [17] and in test [18] was inactive. Moreover, the outcome in test [19] and in test [20] was inactive.
